The values that follow come from PubChem BioAssay (NCI).

The panel holds about 83,000 compounds, 20% with a hit somewhere; the sample as a whole holds those more often.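 Testing used 96-well plates and a 48-hour single-concentration exposure. Example: -40 means 40% of the starting cells died.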 Unmarked numbers belong to inactive results. Calls of active or inactive are those of the source.

This assay deals with OVCAR-5 ovarian. Put plainly: NCI-60 one-dose screen, 48 h (100 = growth as untreated, 0 = no growth, -100 = all killed). The settings on record: 10 µM unless noted. The method, then: Growth inhibition of the OVCAR-5 human tumor cell line is measured as a screen for anti-cancer activity. Cells are grown in 96 well plates and exposed to the test compound for 48 hours. Compounds are tested at a single concentration, which is 10^-5 M for most compounds. The reported endpoint is percent growth (GI% or GIPRCNT), where numbers from 0 - 100% represent growth inhibition, and numbers from -100% - 0 represent cell death. For example, a value of 40 represents 60% growth inhibition. A value of 0 means no net growth occurred over the course of the experiment. A value of -40 indicates 40% of cells at the beginning of the experiment died by the end of the experiment. A value of -100 means all cells are dead at the end of the experiment.
NCI-60 Human Tumor Cell Lines Screen was performed using the standard one-dose NCI protocol, which is described in more detail at https://dtp.cancer.gov/discovery_development/nci-60/default.htm.
Compounds with GIPRCNT values below 10 were considered active. Activity score was based on GIPRCNT using the following formula: […]
Score is 0 for GIPRCNT values of 100 or above, 50 for GIPRCNT values of 0, and 100 for GIPRCNT values of -100.
As for `O=C(NCCNCCO)c1cc([N+](=O)[O-])cc([N+](=O)[O-])c1O`, the growth is 108%.

On to `CSC1=Nc2c(c(C)c(-c3ccccc3)n2CCCCl)C2=NC(=O)CN12`, for which the growth is 86.2%.

`CCCC[N+](C)(N)CCCC`: the growth was 103%.

Consider `CN1C(=O)C(=Cc2coc3ccc(Br)cc3c2=O)C(=O)N(C)C1=O`, for which the growth is 114%.

For `Cc1ccc(S(=O)(=O)Nc2cccc(Cn3c(=O)[nH]c4ccc(Oc5ncccn5)cc4c3=O)c2)cc1`, the growth is 86.7%.

For the compound `COc1ccc(/C=C(/C(=O)N2CCCCC2)c2cc(OC)c(OC)c(OC)c2)cc1`, the growth was 35.1%.

In the case of `CC(=O)Nc1nc(C)c(C(=O)NNS(=O)(=O)c2ccccc2)s1`, the growth was 106%.

In the case of `N=C(c1ccccc1)N(Cc1ccccc1)Cc1ccccc1`, the growth is 86.3%.

Consider `CCn1cc(C(=O)O)c(=O)c2cc(F)c(N3CCN(S(=O)(=O)c4ccc(Cl)cc4)CC3)cc21`, for which the growth is 51.9%.

As to `CC#Cc1nc(Nc2cc(C)[nH]n2)c2ccccc2n1`, the growth is 29.4% [100 µM].

For the compound `CC(=O)Nc1ccc(S(=O)(=O)Cl)cc1`, the growth is 109%.

Turning to `O=C(/C=C\c1ccccc1Cl)c1ccccc1`, the growth is 89.8%.

Take `COC(=O)c1ccc2[nH]c(O)c(C(=Nc3ccc(N(C)C(=O)CN4CCN(C)CC4)cc3)c3ccc([N+](=O)[O-])cc3)c2c1`: the growth is 94.3%.

For `C=C[C@]1(C)C=C2C(=O)[C@@]3(O)OC[C@@]4(CCCC(C)(C)C43O)C2(O)C(O)C1` (stereo not given in full), the growth was 120%.

For the compound `COc1cccc2c1n([O-])c1cccc(OC)c1[n+]2=O`, the growth was 18.2%.

As for `CC(=O)NNC(=O)c1sc(NC(C)=O)nc1C`, the growth is 97%.

In the case of `CCOc1ccccc1/C=N\N=C(N/N=C/c1ccccc1OCC)N/N=C/c1ccccc1OCC`, the growth was 13.9%.

Consider `COc1cc(/C=C/C(=O)/C=C(/C=C/c2ccc(OC(C)=O)c(OC)c2)OB(F)F)ccc1OC(C)=O`, for which the growth is 104%.

Regarding `COc1ccc(Cn2cc3c(c2-c2ccc(O)cc2)CCc2cnoc2-3)cc1`, the growth is 41.2%.

Regarding `CC(O)c1cc[cH-]c1.[Fe+2].c1cc[cH-]c1` (stereo not given), the growth is 100%.

For `CC(CCN1CCN(CCC(C)CC(C)(C)C)C1CC(C)CC(C)(C)C)CC(C)(C)C` (stereo not given), the growth is 90.4%.

As to `NC(=O)CC(NC(=O)COc1ccc(Cl)cc1Cl)C(=O)O` (stereo not given), the growth was 105%.

Take `COc1cc(-c2nn(-c3ccc(NC(=O)Nc4ccc(Cl)c(C(F)(F)F)c4)cc3)cc2-c2ccncc2)ccc1Cl`: the growth was 25%.

`CN(C)CCOC(=O)C(C)(C)C`: the growth is 103%.

On to `NNC(=O)CNc1ccc2ccccc2c1`, for which the growth was 195%.

As to `O=C(/C=C/c1cccc(O)c1)c1cccc(-n2cc(-c3ccc(Cl)cc3)[nH]c2=O)c1`, the growth is -47.3% (active).

As to `NC(N)=Nc1ccc(/C=C2\C=Cc3ccccc32)cc1`, the growth is 80.7%.

On to `C=CC1CN2CCC1CC2C(O)c1ccnc2ccc(OC)cc12` (stereo not given), for which the growth is 93.1%.

In the case of `COc1ccccc1Nc1nnc(COc2ccc(CNC(=O)CCCC/C=C/C(C)C)cc2OC)o1`, the growth is 89.7%.

Consider `Cc1ccnc2c(NC(C)CCCN)cc(O)c(O)c12` (stereo not given), for which the growth is 79.7%.

For the compound `COc1ccc(-c2nnc(SCC(=O)Nc3ccc(C(=O)/C=C/c4cc(OC)c(OC)c(OC)c4)cc3)n2-c2ccccc2)cc1OC`, the growth is 19.2% [100 µM].

In the case of `COc1ccc(/C=C(/C(=O)N2CCN(c3ccc(C)cc3)CC2)c2cc(OC)c(OC)c(OC)c2)cc1N`, the growth was 27.1%.

For the compound `CC1CCCCC[N+]12CCCC2` (stereo not given), the growth was 106%.

On to `O=C(CN1C(=O)NC(c2ccccc2)(c2ccccc2)C1=O)c1ccc(N2CCCC2)cc1`, for which the growth was 101%.

For the compound `BrCCCOc1ccc(Oc2ccc(OCCCBr)cc2)cc1`, the growth is 122%.

On to `C[C@H]1C[C@@H](n2cnc3c(N)nccc32)[C@H](O)[C@@H]1O`, for which the growth was 103%.

Consider `CCOC(=O)NC1=NCC(C)(C)S1`, for which the growth is 98.9%.

For the compound `COC1=C(OC)C(=O)c2ccccc2C1=O`, the growth is 101%.

`O=C(Nc1ccc(Cl)c(Cl)c1)O/N=C\c1c(Cl)ccc([N+](=O)[O-])c1Cl`: the growth is 12.1%.

As to `Cc1cc2c(-c3nc4ccccc4[nH]3)c(O)c(O)cc2c(O)c1-c1c(C)cc2c(-c3nc4ccccc4[nH]3)c(O)c(O)cc2c1O`, the growth is 26.2%.
